In PubChem BioAssay (EPA / NIEHS):
Results filed as inconclusive are left out. Active and inactive are the calls of the source. The calls were made as follows, unless noted: active = hit-call score of the fitted dose curve at least 0.9, where 1 is the maximum; inactive = score below 0.9.

Test: VALA_TUBHUV_Agonist_CellCount: Viability Assessment in the VALA Sciences human Umbilical Vein Endothelial Tubule Formation (TUBHUV) Agonism Assay (AID 2284309; active = hit-call score of the fitted dose curve at least 0.9, where 1 is the maximum)
Outline: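 Viability endpoint by fluorescent imaging of fixed nuclear/CD31-stained HUVEC–HDF co-cultures. Readout is cell count, fitted upward against 0.1% DMSO. Compound exposure was 72 h in 10 ng/ml VEGF, after 3-day co-culture priming.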
For `CO[C@@H]1[C@H](OC(=O)NC(=O)CCl)CC[C@]2(CO2)[C@H]1[C@@]1(C)O[C@@H]1CC=C(C)C`, the outcome was “inactive”.
In the case of `O=P(OCCCl)(OCCCl)OCCCl`, the outcome is reported as “inactive”.
With `Oc1ccc2ccc3cccc4ccc1c2c34` the outcome was “inactive”.
With `Clc1ccc(Cl)c(Cl)c1` the outcome was “inactive”.

Test: VALA_TUBHUV_Antagonist_CellCount: Viability Assessment in the VALA Sciences human Umbilical Vein Endothelial Tubule Formation (TUBHUV) Antagonism Assay (AID 2284310; active = hit-call score of the fitted dose curve at least 0.9, where 1 is the maximum)
Outline: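 Read-out is imaged cell count after nuclear and CD31 staining, fitted against 0.1% DMSO vehicle. Compounds were added for 3 days, in 10 ng/ml VEGF assay medium, to HUVEC–HDF co-cultures pre-grown 3 days.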
For `CO[C@@H]1[C@H](OC(=O)NC(=O)CCl)CC[C@]2(CO2)[C@H]1[C@@]1(C)O[C@@H]1CC=C(C)C`, the outcome was “inactive”.
In the case of `O=P(OCCCl)(OCCCl)OCCCl`, the AC50 is reported as 88.3 µM (active).
For `Oc1ccc2ccc3cccc4ccc1c2c34`, the outcome was “inactive”.

Test: IUF_NPC2-5_viability_120hr: Viability Assessment at 120 hours in the Leibniz Research Institute for Environmental Medicine (IUF) Neural Progenitor Cell Migration and Differentiation Assay (NPC2-5) (AID 2284312)
Outline: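 Human fetal neural progenitor spheres (0.3 mm) plated on poly-D-lysine/laminin in N2 differentiation medium, exposed 120 h with half-medium refresh at day 3. Viability by alamar blue resazurin fluorescence; 7 concentrations, DMSO max 0.1%.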
With `COP(=S)(OC)SCN1C(=O)c2ccccc2C1=O` the outcome was “inactive”.
In the case of `OCCOCCO`, the outcome is reported as “inactive”.
In the case of `[O-][Cl+]O`, the outcome is reported as “inactive”.
With `O=P(OCCCl)(OCCCl)OCCCl` the outcome was “inactive”.
In the case of `CCCCOC(=O)c1ccccc1C(=O)OCc1ccccc1`, the outcome is reported as “inactive”.
In the case of `COC(=O)Nc1nc2ccccc2[nH]1`, the AC50 is reported as 12.5 µM (active).
In the case of `CC(C)COC(=O)c1ccccc1C(=O)OCC(C)C`, the outcome is reported as “inactive”.
In the case of `CCC[CH2][Sn]([Cl])([CH2]CCC)[CH2]CCC`, the AC50 is reported as 0.393 µM (active).
With `CNC(=O)Oc1cccc2c1OC(C)(C)C2` the outcome was “inactive”.
With `CC(C)(C)C(O)(CCc1ccc(Cl)cc1)Cn1cncn1` (configuration not stated) the outcome was “inactive”.
